Laboratory results: PubChem BioAssay (Tox21)
Values joined by “and” are separate entries in the source; they are usually repeats but may differ in a detail not shown here. Equal values may be shown once. Records with an inconclusive call do not appear. A call without a number means that no potency is given here. Some compounds were tested as several samples or in several runs, with calls that do not always agree. Active and inactive are the calls of the source. Unless noted, the call rests on the fitted dose curve.

Assays:
[1] = qHTS assay to identify small molecule agonists of the vitamin D receptor (VDR) signaling pathway - cell viability counter screen (AID 743224; active means well fitted curve in the direction sought with a large enough effect in the repeat runs; an effect the other way counts as inactive or inconclusive; further: nearly all actives have a fitted effect of over 50% in size; further: potency means the concentration at half of the fitted maximal effect)
Procedure, shortened: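 In parallel with the bla FRET readout, cytotoxicity toward VDR-bla cells after 16 h compound exposure was assessed by CellTiter-Glo, with luminescence recorded after a 30 min room-temperature incubation.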

[2] = qHTS assay to identify small molecule antagonists of the vitamin D receptor (VDR) signaling pathway - cell viability counter screen (AID 743225; active means well fitted curve in the direction sought with a large enough effect in the repeat runs; an effect the other way counts as inactive or inconclusive; further: nearly all actives have a fitted effect of over 50% in size)
Procedure, shortened: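 VDR-bla HEK 293T cells, 4 h pre-incubation at 37C, then compound plus 1-alpha,25-dihydroxyvitamin D3 (3 nM final) for 16 h. After the beta-lactamase FRET read, CellTiter-Glo was added to the same wells; luminescence after 30 min at room temperature.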

[3] = qHTS assay to identify small molecule agonists of the NFkB signaling pathway (AID 1159509; active means well fitted curve in the direction sought with a large enough effect in the signal ratio in the repeat runs, not every such curve was filed as active; the % refers to the signal ratio; further: series mostly up to about 61 µM)
Procedure, shortened: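 Pathway activation was measured in ME-180 cells stably expressing beta-lactamase under NF-kB response element control. Substrate cleavage was read as the 460/530 nm emission shift after 5 hr compound incubation.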

[4] = qHTS assay to identify small molecule agonists of the NFkB signaling pathway - cell viability counter screen (AID 1159515); further: series mostly up to about 61 µM; nearly all actives have a fitted effect of over 55% in size
Procedure, shortened: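 Plate 2,000 NFkB-bla ME-180 cells/well; incubate overnight. Add compounds, 5 hr at 37 C. Add FRET substrate, 1.5 hr RT. Add CellTiter-Glo, 30 min RT; read luminescence.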

[5] = qHTS assay to identify small molecule agonists of the endoplasmic reticulum stress response signaling pathway (AID 1159516; active means well fitted activation curve with a large enough effect in the signal ratio in the repeat runs, not every such curve was filed as active; the % refers to the signal ratio)
Procedure, shortened: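 Beta-lactamase expression from the ER stress response element in HeLa reporter cells is quantified with the LiveBLAzer B/G FRET substrate, read at 405 nm excitation after 2 hr at room temperature, following 5 hr compound treatment at 37 C.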

[6] = qHTS assay to identify small molecule agonists of the endoplasmic reticulum stress response signaling pathway - cell viability counter screen (AID 1159517); further: series mostly up to about 61 µM; nearly all actives have a fitted effect of over 50% in size
Procedure, shortened: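 Cpd-treated ESRE-bla HeLa (5 hr, 37 C) → LiveBLAzer 2 hr RT → CellTiter-Glo 30 min RT → luminescence.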

[7] = qHTS assay to identify small molecule antagonists of the retinoid-related orphan receptor gamma (ROR-gamma) signaling pathway - cell viability counter screen (AID 1159520; active means well fitted curve in the direction sought with a large enough effect in the repeat runs; an effect the other way counts as inactive or inconclusive; further: nearly all actives have a fitted effect of over 50% in size; further: potency means the concentration at half of the fitted maximal effect)
Procedure, shortened: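 Tet-on ROR gamma CHO cells (1,000/well) were plated 4 hr, given compounds in DMSO for 2 hr at 37 C, then induced with 1 uM final doxycycline for 16 hr. Viability was read as ATP by CellTiter-Glo luminescence after 30 min.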

[8] = qHTS assay to identify small molecule agonists of the AP-1 signaling pathway - cell viability counter screen (AID 1159525); further: nearly all actives have a fitted effect of over 55% in size; further: potency means the concentration at half of the fitted maximal effect
Procedure, shortened: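 Each titration point was normalised to DMSO and tetra n-octyl ammonium bromide controls. The read was Cell Titer Glo luminescence after 30 min at RT, following 5 h compound exposure of ME-180 AP-1-bla cells at 37 °C.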

[9] = qHTS assay to identify small molecule agonists of the AP-1 signaling pathway (AID 1159526)
[10] = molecular target: Nuclear receptor ROR-gamma (Homo sapiens) (UniProt P51449); assay: qHTS assay to identify small molecule antagonists of the retinoid-related orphan receptor gamma (ROR-gamma) signaling pathway (AID 1159521; active means well fitted curve in the direction sought with a large enough effect in the repeat runs; an effect the other way counts as inactive or inconclusive)
Procedure, shortened: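 Tet-on RORγ CHO cells carrying a ROR response element–luciferase reporter were pretreated with compounds for 2 h, then induced with 1 uM (final) doxycycline hyclate for 16 h at 37 C. Antagonism was read as decreased ONE-Glo luminescence.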

Compound	Potency [1]	outcome [2]	outcome [3]	outcome [4]	outcome [5]	outcome [6]	Potency [7]	Potency [8]	outcome [9]	Potency [10]	activation [9]
CC1CCC(C(C)C)C(O)C1 (stereo not drawn)	inactive	inactive	inactive	inactive	inactive	inactive	inactive	inactive	inactive		
O=c1[nH]nnc2ccccc12	inactive	inactive	inactive	inactive	inactive	inactive	inactive	inactive	inactive		
O=c1[nH]c(=O)n([C@H]2CCCO2)cc1F	inactive	inactive	inactive	inactive	inactive	inactive	inactive	inactive	inactive		
C=CCOC(=O)c1ccccc1C(=O)OCC=C		inactive	inactive	inactive	inactive	inactive	inactive	inactive	inactive		
CN(C)CCC(c1ccc(Cl)cc1)c1ccccn1 (stereo not drawn)	inactive	inactive	inactive	inactive	inactive	inactive	inactive	inactive			
CCC(O)OCCCOC (stereo not drawn)	inactive	inactive	inactive	inactive	inactive	inactive	inactive	inactive	inactive		
O=P(OC(CCl)CCl)(OC(CCl)CCl)OC(CCl)CCl	inactive	inactive	inactive	inactive	inactive	inactive	inactive	inactive			
CCCCCC1=CCCC1=O		inactive	inactive	inactive	inactive	inactive	inactive	inactive	inactive		
COc1cc(Cc2cnc(N)nc2N)cc(OC)c1OC		inactive	inactive	inactive	inactive	inactive	inactive	inactive	inactive		
O=C(O)c1cc(=O)c2c(OCC(O)COc3cccc4oc(C(=O)O)cc(=O)c34)cccc2o1		inactive	inactive	inactive	inactive	inactive	inactive	inactive	inactive		
O=C(O)c1ccc2c(c1)C(=O)OC2=O	inactive	inactive	inactive	inactive	inactive	inactive	inactive	inactive	inactive		
O=C(Oc1ccccc1)c1ccccc1		inactive	inactive	inactive	inactive	inactive	inactive	inactive	inactive		
Cc1ccc(S(N)(=O)=O)cc1	inactive	inactive	inactive	inactive	inactive	inactive	inactive	inactive	inactive		
CC[C@H](C)C(=O)O[C@H]1C[C@@H](C)C=C2C=C[C@H](C)[C@H](CC[C@@H]3C[C@@H](O)CC(=O)O3)[C@H]21		inactive	inactive	inactive	inactive	inactive	27.7 µM (active)	55.7 µM (active) and inactive	inactive		
CC(C)(N)CO	inactive	inactive	inactive	inactive	inactive	inactive	inactive	inactive	inactive		
CC1=C(C)S(=O)(=O)CCS1(=O)=O		inactive	inactive	inactive	inactive	inactive	inactive	inactive	inactive		
O=c1[nH]c(=O)n([C@H]2C[C@H](O)[C@@H](CO)O2)cc1Br	inactive	inactive	inactive	inactive	inactive	inactive	inactive	inactive	inactive		
CC(=O)CC(=O)Nc1ccccc1C	inactive	inactive	inactive	inactive	inactive	inactive	inactive	inactive	inactive		
CCCCCC/C(C=O)=C\c1ccccc1	inactive	inactive	inactive	inactive	inactive		inactive	inactive	inactive	inactive	
CCCCCOC(C)=O	inactive and 49 µM (active)	inactive	inactive	inactive	inactive	inactive	inactive	inactive	inactive		

Compound	Potency [1]	outcome [2]	outcome [3]	outcome [4]	outcome [5]	outcome [6]	Potency [7]	Potency [8]	outcome [9]	Potency [10]	activation [9]
CCC(O)OC(O)CC (stereo not drawn)	inactive	inactive	inactive	inactive	inactive	inactive	inactive	inactive	inactive		
Nc1cc([N+](=O)[O-])ccc1O	inactive	inactive	inactive	inactive	inactive	inactive	inactive	inactive	inactive		
C=CCNC(N)=S		inactive	inactive	inactive	inactive	inactive	inactive	inactive	inactive		
Cc1cccnc1		inactive	inactive	inactive	inactive	inactive	inactive	inactive	inactive		
CCCCCCCC(=O)OC		inactive	inactive	inactive	inactive	inactive	inactive	inactive	inactive		
CCc1ccc(CCOc2ccc(CC3SC(=O)NC3=O)cc2)nc1 (stereo not drawn)	inactive	inactive	inactive	inactive	inactive	inactive	inactive	inactive	inactive		
C#C[C@]1(O)CC[C@H]2[C@@H]3CCC4=CC(=O)CC[C@@H]4[C@H]3CC[C@@]21C	inactive	inactive	inactive	inactive	inactive		inactive	inactive	inactive		
CC(C)(C)[C@@H](O)[C@@H](Cc1ccc(Cl)cc1)n1cncn1		inactive	inactive	inactive	inactive		inactive	inactive	inactive		
CCCCC(CC)CO (stereo not drawn)	inactive	inactive	inactive	inactive	inactive		inactive	inactive	inactive		
CC(C)c1ccc(S(=O)(=O)O)cc1	inactive	inactive	inactive	inactive	inactive		inactive	inactive	inactive		
C/C=C1/CC2C=CC1C2 (stereo not drawn)		inactive		inactive	inactive	inactive	inactive	inactive	inactive		
CCCCN(CCCC)CCCC	inactive	inactive	inactive	inactive	inactive		inactive	inactive	inactive	inactive	
O=C1CCC(N2C(=O)c3ccccc3C2=O)C(=O)N1 (stereo not drawn)	inactive	inactive	inactive	inactive	inactive		inactive	inactive	inactive		
Cc1cnc(C(=O)NCCc2ccc(S(=O)(=O)NC(=O)NC3CCCCC3)cc2)cn1	inactive	inactive	inactive	inactive	inactive		inactive	inactive	inactive		
OCCOCCN1CCN(C2=Nc3ccccc3Sc3ccccc32)CC1		inactive	inactive	inactive	inactive		inactive	inactive	inactive		
CCCCC(CC)COC(=O)C(C#N)=C(c1ccccc1)c1ccccc1 (stereo not drawn)		inactive	inactive	inactive	inactive		inactive	inactive	inactive		
COc1ccc(NC(C)=O)cc1N	inactive	inactive	inactive	inactive	inactive		inactive	inactive	inactive		
N[C@@H](Cc1cc(I)c(Oc2cc(I)c(O)c(I)c2)c(I)c1)C(=O)O	inactive	inactive	inactive	inactive	inactive		inactive	inactive	inactive		
CC(=O)c1ccccc1		inactive	inactive	inactive	inactive		inactive	inactive	inactive		
CC(=O)Nc1ccccc1		inactive	inactive	inactive	inactive		inactive	inactive	inactive		

Compound	Potency [1]	outcome [2]	outcome [3]	outcome [4]	outcome [5]	outcome [6]	Potency [7]	Potency [8]	outcome [9]	Potency [10]	activation [9]
FC(F)(F)c1ccc(Cl)c(Cl)c1	inactive	inactive	inactive	inactive	inactive		inactive	inactive	inactive		
CCCC(C)=O	inactive	inactive	inactive	inactive	inactive		inactive	inactive	inactive		
CCCCCCCCCCCCOCCO	inactive	inactive	inactive	inactive	inactive		inactive	inactive	inactive		
C=C(C)C(=O)OCCOCCOCCOC(=O)C(=C)C	inactive	inactive	inactive	inactive	inactive		inactive	inactive	inactive		
O=C(O)CC(C(=O)O)C(CC(=O)O)C(=O)O (stereo not drawn)		inactive	inactive	inactive	inactive		inactive	inactive	inactive		
CCOC(=O)NNc1nncc2ccccc12		inactive	inactive	inactive	inactive		inactive	inactive	inactive		
CCCCCCCCCCCCCCCO	inactive	inactive	inactive	inactive	inactive		inactive	inactive	inactive		
C[C@H]1C[C@@H]2[C@H]([C@@H](O)C[C@@]3(C)[C@H]2CC[C@]3(O)C(=O)CO)[C@@]2(C)C=CC(=O)C=C12		inactive	inactive	inactive	inactive		inactive	inactive	inactive		
CCCCCC(N)=O		inactive	inactive	inactive	inactive		inactive	inactive	inactive	inactive	
NNc1nncc2ccccc12	inactive	inactive	inactive	inactive	inactive		inactive	inactive			-4.28% [at 15.8 µM] (inactive)
COCCCOc1ccnc(CS(=O)c2nc3ccccc3[nH]2)c1C (stereo not drawn)	inactive		inactive	inactive	inactive		inactive	inactive	inactive		
O=C(O)c1ccc(C(=O)O)cc1	inactive	inactive	inactive	inactive	inactive		inactive	inactive	inactive		
Fc1ccc(Br)cc1	inactive	inactive	inactive	inactive	inactive		inactive	inactive	inactive		
CC(c1cc2ccccc2s1)N(O)C(N)=O (stereo not drawn)		inactive	inactive	inactive	inactive		inactive	inactive	inactive		
OCc1cccnc1	inactive	inactive		inactive	inactive	inactive	inactive	inactive	inactive		
COc1ccc(Nc2ccccc2)c(C)c1	inactive	inactive	inactive	inactive	inactive		inactive	inactive	inactive	inactive	
c1ccc(OCCOc2ccccc2)cc1	inactive	inactive	inactive	inactive	inactive		inactive	inactive	inactive		
CCCCCCCCCCCCS	inactive	inactive	inactive	inactive	inactive		inactive	inactive	inactive		
COc1ccc(Cl)cc1C(=O)NCCc1ccc(S(=O)(=O)NC(=O)NC2CCCCC2)cc1	inactive	inactive	inactive	inactive	inactive		inactive	inactive	inactive	inactive	
